Pf growth 96h: P. falciparum growth inhibition at 96 hour, primary screen for plastid delayed-death inhibitors; P. falciparum luciferase reporter growth, 96 h; Potency, µM (titrated, usually from 28.7 µM), for inactives: at the top dose activity change, negative = inhibition, most hits filed as inhibitors; 6.9% of 320,000 active; AID 504834; note: potency is the fitted concentration of half-maximal effect; % is set by controls: 0 for no effect and ±100 for the full control effect
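Luminescence readout: decreased luciferase signal marks inhibited growth of reporter-expressing P. falciparum in infected red cells (2% hematocrit, 0.05% parasitemia final), exposed to compound two generations (96 h, 37 C, 5% CO2).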
Pf growth 48h: P. falciparum growth inhibition at 48 hours (one generation) | P. falciparum luciferase growth in erythrocytes, 48 h | Potency, µM (series often up to 28.7 µM), inactives show top-dose activity change, negative = inhibition, hits mostly inhibitors | 5.9% of 310,000 active | AID 504832; note: potency is the fitted concentration of half-maximal effect; % is set by controls: 0 for no effect and ±100 for the full control effect
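Here the parasites carry a stable luciferase gene and grow inside erythrocytes in Albumax-based RPMI medium with compound for one erythrocytic cycle. Activity is scored as loss of luminescent signal.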
Shiga toxin inh: blocks Shiga toxin action in Vero cells; Vero cells, Shiga toxin protein synthesis inhibition reporter; 9.2% of 290,000 active; inhibition, % at 38.7 µM; in the data active = inhibition mostly above about 28%, no sharp cut-off; inactive = mostly below about 43%; note: 0% is about no effect
LmPK inh: blocks Leishmania mexicana pyruvate kinase activity | Q27686 | purified LmPK, Kinase-Glo ATP luminescence, 1 h | Potency, µM (highest dose often 57.5 µM), inactives show at the highest dose activity change, negative = inhibition, most hits filed as inhibitors | 0.37% of 290,000 active | AID 1721; note: potency is the fitted concentration of half-maximal effect; % is set by controls: 0 for no effect and ±100 for the full control effect
Target sequence (Q27686 whole entry, looked up): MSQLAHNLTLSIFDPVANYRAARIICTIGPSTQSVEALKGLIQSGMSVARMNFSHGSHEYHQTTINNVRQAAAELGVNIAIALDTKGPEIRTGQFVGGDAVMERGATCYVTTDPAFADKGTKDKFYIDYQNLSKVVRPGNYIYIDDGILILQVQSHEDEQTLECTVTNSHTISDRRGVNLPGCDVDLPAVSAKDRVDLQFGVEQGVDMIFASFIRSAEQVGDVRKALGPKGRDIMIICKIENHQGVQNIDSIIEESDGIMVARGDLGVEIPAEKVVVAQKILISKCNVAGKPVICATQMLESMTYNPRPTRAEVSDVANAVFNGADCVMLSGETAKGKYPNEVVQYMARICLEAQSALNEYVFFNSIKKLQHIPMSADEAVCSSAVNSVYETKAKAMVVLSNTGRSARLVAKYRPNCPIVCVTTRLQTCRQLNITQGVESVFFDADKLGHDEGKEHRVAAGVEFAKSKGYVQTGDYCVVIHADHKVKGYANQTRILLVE
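Screened at intermediate enzyme activity to detect both inhibitors and activators: LmPK at 0.1 nM, with a 0.5 nM enzyme column as activation reference. PEP 0.5 mM, ADP 0.1 mM; ATP detected by luminescence after 1 h.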
CHX counter: affects cycloheximide protein synthesis inhibition readout, counter-screen; cell reporter, cycloheximide protein synthesis inhibition counterscreen; max response, %; 12% of 300,000 active; AID 2314; in the data active = max response mostly above about 13%, no sharp cut-off; inactive = mostly below about 14%; note: read at 38.3 µM for the half of the compounds with a filed dose; 0% is about no effect
Numbers without * were called inactive; [ ] = remark or other dose. Hits are enriched below; roughly 22% of the tested compounds scored in any of these assays. Unless noted, calls come from the whole dose curve; as a rule, active = well fitted inhibition curve with a large enough effect; inconclusive = small, poorly fitted or top-dose-only effect, or another doubt; inactive = no such curve, though single readings can be large or run the other way.

For CCN1CCN(CCNC(=O)c2ccc3c(c2)N(Cc2ccc(F)cc2)C(=O)/C(=C/c2ccccc2)S3)CC1 the results were Pf growth 96h 3%, Pf growth 48h 6.6µM*, Shiga toxin inh -30, LmPK inh 0% and CHX counter -12.
COc1cccc(NC(=O)NCc2ccccc2F)c1 was read as Pf growth 96h -22%, Pf growth 48h 147%, Shiga toxin inh 97*, LmPK inh -6% and CHX counter 40*.
CC(NC(=O)/C=C/c1ccco1)c1nc2ccccc2n1Cc1cccc(Cl)c1 (stereo not given) was read as Pf growth 96h inconclusive, Pf growth 48h 13µM*, Shiga toxin inh 67*, LmPK inh 2% and CHX counter 54*.
Screening CCC(C)/C=C(C)/C=C/C1=CC2=C(Cl)C(=O)C(C)(OC(C)=O)C(=O)C2=CO1 (stereo not given) returned Pf growth 96h 9.3µM*, Pf growth 48h inconclusive, Shiga toxin inh 24, LmPK inh -29% and CHX counter 11*.
For O=C(CCN1C(=O)C2C3C=CC(C3)C2C1=O)NCCc1ccccc1Cl (stereo not given) the results were Pf growth 96h -28%, Pf growth 48h 19%, Shiga toxin inh 28*, LmPK inh -3% and CHX counter 14*.
O=C(CSc1ccc(-c2ccccn2)nn1)c1ccc(F)cc1 was read as Pf growth 96h -7%, Pf growth 48h 34%, Shiga toxin inh 51*, LmPK inh -8% and CHX counter 33*.
`Cc1cc2oc3c(c(=O)c2cc1C)C(c1cccc(Br)c1)N(Cc1ccco1)C3=O` (stereo not given) gave Pf growth 96h inconclusive, Pf growth 48h inconclusive, Shiga toxin inh 22, LmPK inh 6% and CHX counter -5.
`CC1CC(C)CN(C(=O)C2CCN(S(=O)(=O)c3cccc4cccnc34)CC2)C1` (stereo not given) gave Pf growth 96h inconclusive, Pf growth 48h -5%, Shiga toxin inh 2, LmPK inh 2% and CHX counter -2.
Cc1ccc(C(=O)NCC(=O)NCCCc2ccccc2)cc1 was read as Pf growth 96h 4%, Pf growth 48h 5%, Shiga toxin inh -2, LmPK inh 0% and CHX counter -6.
For O=C(Nc1nc(-c2ccc(Cl)s2)cs1)c1ccco1 the results were Pf growth 96h 60%, Pf growth 48h 41%, Shiga toxin inh 81*, LmPK inh 0% and CHX counter 56*.
O=c1cc(O)c2sc(Nc3ccc(F)c(Cl)c3)nc2[nH]1 was read as Pf growth 96h 3.7µM*, Pf growth 48h inconclusive, Shiga toxin inh 2, LmPK inh -1% and CHX counter 3.
`FC(F)(F)c1cc(C(F)(F)F)c2ccc(N/N=C/c3ccccc3)nc2n1` gave Pf growth 96h 0.47µM*, Pf growth 48h 36%, Shiga toxin inh -14, LmPK inh 2% and CHX counter -3.
Screening Cc1ccc(C(=O)NNC(=O)COc2ccc(Cl)cc2C)o1 returned Pf growth 96h -14% and Pf growth 48h -6%.
`Cc1cccc(N/C(N)=N/c2nc(C)c(Cc3ccccc3)c(=O)[nH]2)c1` gave Pf growth 96h inconclusive, Pf growth 48h inconclusive, Shiga toxin inh -13, LmPK inh 3% and CHX counter 1.
`COCCN(C(=O)C1CC(=O)N(Cc2ccccc2)C1)c1nc(-c2ccc([N+](=O)[O-])cc2)cs1` (stereo not given) gave Pf growth 96h inconclusive and Pf growth 48h 13µM*.
For COc1cc(/C=N/Nc2ccc(S(N)(=O)=O)cc2[N+](=O)[O-])cc(OC)c1O the results were Pf growth 96h 63%, Pf growth 48h 44%, Shiga toxin inh -6, LmPK inh -1% and CHX counter -1.
COC(=O)c1ccc(Nc2cc(C)nc3ncnn23)cc1 was read as Pf growth 96h -22%, Pf growth 48h -27%, Shiga toxin inh -8, LmPK inh -2% and CHX counter -5.
`Cc1ccc(S(=O)(=O)N2CC(O)C2)cc1` gave Pf growth 96h 0% and Pf growth 48h 8%.
Screening CCS(=O)(=O)N1Cc2ccccc2CC1C(=O)Nc1ccc(F)cc1 (stereo not given) returned Pf growth 96h -1%, Pf growth 48h 135%, Shiga toxin inh 36*, LmPK inh 5% and CHX counter 24*.
`O=C(/C=C/c1ccco1)Nc1ccc(CN2CCOCC2)cc1` gave Pf growth 96h 169%, Pf growth 48h 226%, Shiga toxin inh 46*, LmPK inh 1% and CHX counter 41*.
Screening COc1ccc2cc3cc(C(=O)N4CCN(C5CCCCC5)CC4)oc3nc2c1 returned Pf growth 96h -21%, Pf growth 48h inconclusive, Shiga toxin inh 7, LmPK inh 6% and CHX counter 6.
`CC(=O)Nc1ccc(-c2ccc(NC(C)=O)cc2)cc1` gave Pf growth 96h 6%, Pf growth 48h 2%, Shiga toxin inh 60*, LmPK inh 0% and CHX counter 33*.
`CCc1cc(=O)oc2c(C)c(OC(C)C(=O)N3CC[C@@]4(O)CCCC[C@H]4C3)ccc12` (stereo not given in full) gave Pf growth 96h 12µM*, Pf growth 48h inconclusive, Shiga toxin inh -9, LmPK inh -4% and CHX counter -4.
Screening CCN(C(=O)COC(=O)CCc1ccccc1)c1ccccc1 returned Pf growth 96h -3%, Pf growth 48h -7%, Shiga toxin inh 24, LmPK inh -6% and CHX counter 13.
Cc1ccc(C2=NS(=O)(=O)N(C)C(C(=O)Nc3ccc(F)cc3F)=C2)cc1 was read as Pf growth 96h 19%, Pf growth 48h 33%, Shiga toxin inh 16*, LmPK inh -1% and CHX counter 10.
Screening Cc1ccc2nc(-c3ccc(N4C(=O)CC(N5CCN(CCO)CC5)C4=O)cc3)sc2c1 (stereo not given) returned Pf growth 96h 88%, Pf growth 48h 78%, Shiga toxin inh 68*, LmPK inh -1% and CHX counter 37*.
For COCCN(C(=O)Nc1ccccc1)c1ccccc1 the results were Pf growth 48h 11%, Shiga toxin inh 49, LmPK inh 1% and CHX counter 5.
`O=C(CSc1nc2ccccc2c(=O)n1NC(=O)Cc1ccccc1)NCc1ccccc1Cl` gave Pf growth 96h 0%, Pf growth 48h -3%, Shiga toxin inh -7, LmPK inh -1% and CHX counter 0.
For O=C(CNC(=O)c1ccc(Br)o1)NCc1ccccc1Cl the results were Pf growth 96h inconclusive, Pf growth 48h 3%, Shiga toxin inh 32, LmPK inh -11% and CHX counter 1.
For O=C(CSc1ccc2c(c1)OCCO2)Nc1ccc2c(c1)OCO2 the results were Pf growth 48h 4%, Shiga toxin inh -12, LmPK inh 5% and CHX counter 15*.
Screening CC1CCCC(C)N1C(=O)COc1ccc([N+](=O)[O-])cc1Cl (stereo not given) returned Pf growth 96h -7%, Pf growth 48h 8%, Shiga toxin inh 19, LmPK inh 5% and CHX counter 18.
Screening COc1ccc(CN(C)C(=O)/C=C/c2ccc(S(=O)(=O)N3CCOCC3)cc2)cc1F returned Pf growth 96h inconclusive and Pf growth 48h 12µM*.
Screening CCc1cc(=O)oc2c3c(cc(OCC(=O)NCCC(=O)O)c12)OC(C)(C)CC3 returned Pf growth 96h inconclusive, Pf growth 48h -19%, Shiga toxin inh -11, LmPK inh 2% and CHX counter -3.
